# Bioassay records deposited in PubChem BioAssay by University of Kansas High Throughput Screening Laboratory.
# A selection: hits, their analogues and other compounds. The true share with any hit is near 3.5%.
# mHTT-CaM PPI inh = mutant huntingtin-calmodulin interaction inhibitors – biochemical, AlphaScreen, primary screen; inhibition, % at 15 µM; AlphaScreen His-mHTT/GST-CaM binding, luminescence; P42858; AID 1671202, 2021; 190,000 tested, 3.6% active;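 note: 0% = both proteins with DMSO and 100% = one protein alone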
# Target sequence (P42858 whole entry, looked up, stated change not applied): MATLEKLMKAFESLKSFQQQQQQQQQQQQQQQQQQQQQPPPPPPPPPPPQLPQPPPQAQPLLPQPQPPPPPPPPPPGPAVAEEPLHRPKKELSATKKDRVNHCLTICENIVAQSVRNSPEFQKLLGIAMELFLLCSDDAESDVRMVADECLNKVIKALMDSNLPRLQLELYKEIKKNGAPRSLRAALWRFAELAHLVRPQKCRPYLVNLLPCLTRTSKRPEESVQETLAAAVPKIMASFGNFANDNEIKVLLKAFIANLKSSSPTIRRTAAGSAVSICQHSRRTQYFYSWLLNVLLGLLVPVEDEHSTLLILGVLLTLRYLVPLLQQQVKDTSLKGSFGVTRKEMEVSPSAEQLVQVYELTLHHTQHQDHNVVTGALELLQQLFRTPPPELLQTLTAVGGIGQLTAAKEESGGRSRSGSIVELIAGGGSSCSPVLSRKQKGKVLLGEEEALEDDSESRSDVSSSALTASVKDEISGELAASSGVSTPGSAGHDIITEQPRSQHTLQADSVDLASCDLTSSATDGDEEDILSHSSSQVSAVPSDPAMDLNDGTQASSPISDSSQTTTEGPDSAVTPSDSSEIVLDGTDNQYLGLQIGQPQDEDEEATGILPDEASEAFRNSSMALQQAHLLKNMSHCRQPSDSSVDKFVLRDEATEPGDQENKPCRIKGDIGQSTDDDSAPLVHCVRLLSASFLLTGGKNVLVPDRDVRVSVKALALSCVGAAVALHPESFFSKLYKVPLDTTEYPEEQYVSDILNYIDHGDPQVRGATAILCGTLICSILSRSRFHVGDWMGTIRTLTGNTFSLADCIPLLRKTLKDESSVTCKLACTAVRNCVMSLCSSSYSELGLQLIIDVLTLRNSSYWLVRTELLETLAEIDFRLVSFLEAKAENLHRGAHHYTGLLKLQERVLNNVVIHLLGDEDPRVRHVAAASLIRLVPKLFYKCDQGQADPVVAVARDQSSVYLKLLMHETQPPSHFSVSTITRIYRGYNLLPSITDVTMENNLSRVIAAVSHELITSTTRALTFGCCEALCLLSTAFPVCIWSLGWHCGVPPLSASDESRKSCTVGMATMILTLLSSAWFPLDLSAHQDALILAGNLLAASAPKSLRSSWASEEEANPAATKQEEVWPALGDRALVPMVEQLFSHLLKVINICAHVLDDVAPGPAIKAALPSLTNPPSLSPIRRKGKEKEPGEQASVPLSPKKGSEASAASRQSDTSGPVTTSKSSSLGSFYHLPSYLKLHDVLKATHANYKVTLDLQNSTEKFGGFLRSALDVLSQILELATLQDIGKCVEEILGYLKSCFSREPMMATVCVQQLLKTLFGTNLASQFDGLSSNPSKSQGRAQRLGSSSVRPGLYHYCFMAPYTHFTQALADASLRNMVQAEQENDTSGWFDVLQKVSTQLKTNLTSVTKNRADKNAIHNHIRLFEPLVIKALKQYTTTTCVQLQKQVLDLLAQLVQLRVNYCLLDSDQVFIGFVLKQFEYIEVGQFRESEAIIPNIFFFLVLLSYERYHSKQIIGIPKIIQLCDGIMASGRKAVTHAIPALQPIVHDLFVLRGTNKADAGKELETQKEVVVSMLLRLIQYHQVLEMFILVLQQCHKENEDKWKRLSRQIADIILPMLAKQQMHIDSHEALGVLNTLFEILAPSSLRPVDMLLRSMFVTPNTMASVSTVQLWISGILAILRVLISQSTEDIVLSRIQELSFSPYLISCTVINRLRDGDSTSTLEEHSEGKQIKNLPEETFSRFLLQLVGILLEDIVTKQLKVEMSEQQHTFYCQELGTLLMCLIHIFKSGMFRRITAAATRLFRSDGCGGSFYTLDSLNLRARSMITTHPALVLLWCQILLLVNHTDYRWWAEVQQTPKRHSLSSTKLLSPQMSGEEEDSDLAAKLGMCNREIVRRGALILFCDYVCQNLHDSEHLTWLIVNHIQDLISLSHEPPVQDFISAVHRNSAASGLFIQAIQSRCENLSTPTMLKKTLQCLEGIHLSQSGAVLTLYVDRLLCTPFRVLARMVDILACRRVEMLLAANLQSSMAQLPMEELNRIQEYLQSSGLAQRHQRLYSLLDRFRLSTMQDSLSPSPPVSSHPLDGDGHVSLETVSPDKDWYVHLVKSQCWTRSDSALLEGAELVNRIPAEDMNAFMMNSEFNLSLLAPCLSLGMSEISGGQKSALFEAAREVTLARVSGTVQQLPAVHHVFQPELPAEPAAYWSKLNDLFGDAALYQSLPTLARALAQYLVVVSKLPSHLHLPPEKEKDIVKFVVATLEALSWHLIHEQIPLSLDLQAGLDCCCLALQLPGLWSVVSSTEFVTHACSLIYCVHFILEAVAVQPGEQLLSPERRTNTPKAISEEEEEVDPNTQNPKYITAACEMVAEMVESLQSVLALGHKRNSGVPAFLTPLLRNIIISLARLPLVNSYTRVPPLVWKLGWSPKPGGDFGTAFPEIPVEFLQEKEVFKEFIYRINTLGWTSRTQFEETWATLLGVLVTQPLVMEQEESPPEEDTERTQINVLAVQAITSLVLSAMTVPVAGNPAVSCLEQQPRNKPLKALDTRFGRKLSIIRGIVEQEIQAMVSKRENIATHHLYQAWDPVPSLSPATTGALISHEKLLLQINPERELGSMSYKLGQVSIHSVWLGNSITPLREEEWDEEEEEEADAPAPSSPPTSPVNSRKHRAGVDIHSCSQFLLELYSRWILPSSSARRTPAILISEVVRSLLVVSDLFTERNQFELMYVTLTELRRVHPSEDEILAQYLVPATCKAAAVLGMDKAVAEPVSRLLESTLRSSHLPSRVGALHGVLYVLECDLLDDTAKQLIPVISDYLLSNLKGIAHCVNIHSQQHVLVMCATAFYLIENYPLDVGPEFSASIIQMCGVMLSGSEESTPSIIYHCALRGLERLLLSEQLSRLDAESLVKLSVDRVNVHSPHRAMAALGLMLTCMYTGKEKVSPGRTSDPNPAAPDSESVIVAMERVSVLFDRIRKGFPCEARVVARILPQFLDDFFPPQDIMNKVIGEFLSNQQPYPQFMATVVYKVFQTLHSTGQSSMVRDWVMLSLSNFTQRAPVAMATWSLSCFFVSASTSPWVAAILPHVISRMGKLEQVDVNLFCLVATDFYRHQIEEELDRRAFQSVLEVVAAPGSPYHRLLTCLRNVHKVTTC
# Pf apPOL inh = Pf-apPOL inhibitors, biochemical, fluorescence; Recombinant Pf-apPOL, molecular beacon fluorescence, 1.5 h; inhibition, % at 10 µM; 210,000 tested, 0.25% active
# * hit, by the source's call; · = not tested or not shown; ! = not active in a repeat. Cut-off read from the data, not from the text of the source: active = inhibition above about 50%; inactive = the rest.
SMILES,mHTT-CaM PPI inh,Pf apPOL inh
O=C(NC1CCCCC1)C1c2cccn2CC(=O)N1Cc1ccc(F)cc1 (centres undefined),1,0
OCc1nc2ccccc2n1Cc1ccc(Br)cc1,7,-1
CCOC(=O)C1=C(C)c2ccccc2N(C(=O)OC)C1(C)C(=O)OCC (centres undefined),41,78*
Cc1ccc(S(=O)(=O)N2CCN(C)C(c3ccccc3)C2)cc1 (centres undefined),-3,2
O=C(CN(c1ccccc1)S(=O)(=O)c1ccc(Cl)cc1)Nc1ccccc1,1,-2
O=C(NCC1CC(=O)N(Cc2ccccc2)C1)c1cccc(Cl)c1 (centres undefined),-16,-8
CCN(CC)C(=O)Oc1ccc2c(c1)OC(=CC=Cc1ccccc1OC)C2=O,-1,-3
COc1ccc(C2Nc3c(Cl)cccc3C3C=CCC32)cc1[N+](=O)[O-] (centres undefined),52*,-4
Cc1ccc(F)cc1N1C(=O)CSC1c1ccc([N+](=O)[O-])cc1 (centres undefined),0,5
COc1ccc(NC(=O)C2CCCN(c3nccc(C)n3)C2)cc1OC (centres undefined),-2,0
Cc1ccc2[nH]cc(CCNC(=O)C3CCN(c4ccc(N5CCCCC5)nn4)CC3)c2c1,78*,-7
CCC(C)NC(=O)c1sc2ncn(CC(=O)Nc3cccc(C(F)(F)F)c3)c(=O)c2c1C (centres undefined),99*,0
O=C1CSC(c2cn(-c3ccccc3)nc2-c2cc3ccccc3oc2=O)N1Cc1ccco1 (centres undefined),31,2
Cc1ccc(-n2cc(-c3ccc4c(c3)OCO4)[nH]c2=O)cc1,70*,1
COc1ccc2[nH]cc(CCNC(=O)CC3CCN(C(=O)C4CCCCC4)CC3)c2c1,9,-6
Cc1cc(C(=O)N2CC(C(=O)NCc3ccc(OC(F)(F)F)cc3)C2)no1,-6,-27
Cc1ccc(C)c(NC(=O)c2cc(S(=O)(=O)NCc3ccccc3Cl)ccc2F)c1,3,30
O=C(c1ccccn1)N1CCC2(CC1)NC(=O)N(Cc1cccc(Cl)c1)C2=O,5,-6
COc1cc(NC(=O)c2ccc(C)o2)c(OC)cc1Cl,-1,2
CCC1=NN(C(=O)c2cccc([N+](=O)[O-])c2)C(O)(c2ccc(Cl)cc2)C1 (centres undefined),77*,-2
O=C1CN(S(=O)(=O)c2ccc3[nH]c4c(c3c2)CCCC4)c2ccccc2N1,74*,5
C=CCOc1ccccc1CNc1cc(OC)ccc1OC,67*,12
CC(C)CC(=O)NCC1CCCO1 (centres undefined),-5,·
Clc1ccc(C=Nc2c(-c3ccco3)nc3ccccn23)cc1,55*,-2
Cc1ccc(NC(=O)N2CCCC(CCC(=O)NCCN3CCCC3)C2)cc1 (centres undefined),30,-4
SMILES,mHTT-CaM PPI inh,Pf apPOL inh
COc1ccc(Br)cc1/C=C(\C#N)c1nn(CCO)c(N)c1C#N,47,-1
CCC(C(=O)N1CCC(Cc2nnc(-c3ccccc3)o2)CC1)c1ccccc1 (centres undefined),7,-2
COC(=O)CNC(=O)N1CC2CCCN2c2ccccc21 (centres undefined),8,0
Cc1ccccc1CC(=O)N1CCC(OCc2nc(C3CC3)no2)CC1,1,-4
COc1ccc(C(=O)NC(Nc2ccc(Br)cc2)C(Cl)(Cl)Cl)cc1 (centres undefined),3,7
CC1=NN(C(=O)COc2cc(C)c(Cl)c(C)c2)C(O)(C(F)(F)F)C1 (centres undefined),12,-3
O=C(CN1CCN(c2ccc([N+](=O)[O-])c(N3CCCCC3)c2)CC1)N1CCOCC1,24,-2
CC1c2cccn2CCN1C(=O)Nc1ccc(F)c(Cl)c1 (centres undefined),5,-2
N=c1ncn(CC(O)CO)c2nc(NCCO)[nH]c12 (centres undefined),5,-2
O=C(Nc1nc(-c2ccc(Br)cc2)cs1)c1ncn[nH]1,100*,-6
Cc1ccc(-c2csc(Nc3ccc(O)cc3)n2)cc1C,86*,2
CCCCN(C)CCNC(=O)CN1C(=O)/C(=C/c2cccc(Cl)c2)Sc2ccccc21,19,-15
O=C1c2ccccc2C(=O)c2c1oc1c3c(ccc21)OCN(Cc1ccccc1)C3,11,14
COc1cc(OC)cc(C(=O)N2CCc3cn(C)c4cccc(c34)C2)c1,55*,-1
Cc1cc(-c2ccccc2)n[nH]1,7,83*
O=C(NCC(O)c1ccccc1)C(=O)NC1CC1 (centres undefined),-5,19
O=C(c1ccc(Cl)cc1)N1CCCC2(CC(c3ccc(Cl)cc3)=CO2)C1 (centres undefined),-12,-5
Cc1ccc(N2C(=O)CC(Sc3ncccc3C(=O)O)C2=O)c(Br)c1 (centres undefined),0,3
Fc1ccc2c(c1)[C@@H]1C=CC[C@@H]1[C@H](c1ccccc1Cl)N2,-4,·
CCOc1cc(/C=C(\C#N)c2[nH]nc(N)c2C#N)ccc1O,73*,-6
CC1CC(OCC(O)CN2CCC(CN3C(=O)c4cccc5cccc(c45)C3=O)CC2)CC(C)(C)C1 (centres undefined),37,77*
O=C1c2ccccc2-c2onc3ccc(Nc4ccccc4)c1c23,43,1
COc1ccc(OC)c(S(=O)(=O)N2CCCC(C)(C(=O)NCc3ccccc3)C2)c1 (centres undefined),15,-3
O=C(NCc1c(F)cc(F)cc1F)C1C2C=CC3(CN(Cc4cccs4)C(=O)C13)O2 (centres undefined),-1,-3
CCCNC(=O)c1cnn2c(C)c(Cc3ccc(F)cc3)c(C)nc12,-1,-4
SMILES,mHTT-CaM PPI inh,Pf apPOL inh
CC1=C(C(=O)Nc2ccc(Cl)cc2)C(c2ccc(Cl)cc2)n2nnnc2N1 (centres undefined),33,-6
Cc1cc(/C=C2/SC(=O)NC2=O)c(C)n1-c1ccccc1,21,3
Cc1ccc(Cl)cc1N(C)C(=O)C1CCN(c2cc(=O)n(C)c(=O)n2C)CC1,50*,-3
O=S(=O)(NCCCc1nc2ccccc2[nH]1)c1ccc(Cl)cc1,-2,-7
COc1ccc(C2CC(=O)C3=C(C2)Nc2ccccc2NC3c2cc(Cl)c(O)c(OC)c2)cc1 (centres undefined),23,-17
Cc1cc(C2CCCN2C(=O)Cc2ccc(F)cc2)on1 (centres undefined),-1,6
O=C(Nc1nnc2ccccn12)c1cccc(C(F)(F)F)c1,40,-22
CCCNC(=O)c1ccc2c(c1)ncn2-c1ccc(C)c(Cl)c1,52*,28
CCCC1CCC2(CCCN2CCOC(=O)Nc2ccccc2)CC1 (centres undefined),3,-2
COc1ccccc1-c1ccc(C=CC(=O)c2ccco2)o1,58*,-9
Cc1ccc(-n2cc(-c3ccccc3)c3c(NCC4CCCO4)ncnc32)cc1 (centres undefined),56*,-11
CC(C)(C)N=C1Nc2ccccc2NC12CCCN(C(=O)c1ccncc1)C2 (centres undefined),18,16
CC1(C)CC(=O)C2=C(C1)N=C1c3ccccc3C(=O)C1C2c1cccc(Cl)c1 (centres undefined),64*,-2
COCCn1cc2c3c(cccc31)CN(C(=O)c1cc(Cl)ccc1OC)CC2,71*,0
Cc1c(Cl)cccc1NC(=O)Cn1[nH]c2c(cnc3ccc(F)cc32)c1=O,58*,2
CNc1nccc(N2CCC(CC(=O)NCc3cc(F)ccc3F)CC2)n1,13,0
